Inconclusive results are not listed. The source made the active and inactive calls. Calls follow the shape of the dose curve; as a rule, active = well fitted inhibition curve with a large enough effect; inconclusive = small, poorly fitted or top-dose-only effect; inactive = no such curve, though single readings can be large or run the other way.
Assay: Acumen qHTS Assay for Inhibitors of the mTORC1 Signaling Pathway in MEF (Tsc2-/-, p53-/-) Cells: Hit Validation;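 also: phospho-rpS6 Ser235/236 immunofluorescence normalized to propidium iodide cell count; nearly all actives have a fitted effect of over 65% in size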;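 as to activity change, negative = inhibition: cells exposed to compound for 24 hours; plate controls were DMSO for no effect and 7.5 nM rapamycin control for full effect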
Settings: Acumen imaging; activity change, negative = inhibition: at 37.3 µM (top of the series)
In the case of O=C(Nc1ccc(F)c(F)c1)c1ccc(F)c(S(=O)(=O)N2CCC3(CC2)OCCO3)c1, the Potency is reported as 10400 nM (active).
For CCC(C)S(=O)(=O)c1oc(-c2cccs2)nc1S(=O)(=O)c1ccccc1 (configuration not stated), the Potency was 927 nM (active).
For CCOc1ccc(N(Cc2ccccc2)C(=O)c2nc(S(C)(=O)=O)ncc2Cl)cc1, the Potency was 2930 nM (active).
In the case of COC(=O)c1ccccc1NC(=O)Cn1c(=O)n(-c2ccc(C)cc2)c(=O)c2ccccc21, the Potency is reported as 5850 nM (active).
CC(C)(C)C1CCc2c(sc(NC(=O)C3c4ccccc4Oc4ccccc43)c2C(N)=O)C1 (configuration not stated) showed an activity change, negative = inhibition of -15.3%.
COCCCNC(=O)c1ccc(CSc2nc3cccnc3n2Cc2ccc(OC)cc2)cc1 showed an activity change, negative = inhibition of 2.82%.
O=C(NCCN1CCN(c2cccc(Cl)c2)CC1)Nc1ccccc1C(F)(F)F showed an activity change, negative = inhibition of -3.27%.
In the case of CCS(=O)(=O)c1ncc(Cl)c(C(=O)N2CCN(c3cccc(Cl)c3)CC2)n1, the Potency is reported as 1310 nM (active).
CCc1ccc(-c2nc(CSCC(=O)NCc3ccc(C)cc3)c(C)o2)cc1 gave an activity change, negative = inhibition of 4.67%.
In the case of CC(C)OCc1cc(CN2CCN(c3cccc(C(F)(F)F)c3)CC2)c(O)c2ncccc12, the Potency is reported as 11700 nM (active).
For CCS(=O)(=O)c1ncc(Cl)c(C(=O)N(Cc2ccccc2)c2ccc(OC)cc2)n1, the Potency was 2930 nM (active).
Work on CCCN1C(=O)C(Cc2nc3ccccc3c(=O)n2CC)c2ccccc21 (configuration not stated) yielded an activity change, negative = inhibition of -1.87%.
With Cc1cccc(CS(=O)(=O)c2ncc(Cl)c(C(=O)NCc3ccccc3)n2)c1 the activity change, negative = inhibition was -111%.
Cc1cc(NC(=O)c2ccco2)cc(-c2nc3cc(Cl)ccc3o2)c1O gave an activity change, negative = inhibition of -46.5%.
In the case of Cc1cc(-c2ccc(S(=O)(=O)Nc3cccc(C)c3C)s2)on1, the Potency is reported as 4140 nM (active).
With COc1ccc(OC)c(NC(=O)c2nc(S(=O)(=O)Cc3ccc(F)cc3)ncc2Cl)c1 the Potency was 2070 nM (active).
For CCOc1ccccc1NS(=O)(=O)c1ccc(-c2cnc(C3CC3)o2)cc1, the Potency was 464 nM (active).
Compound Cc1ccc2oc(-c3ccc(Cl)cc3)c(O)c(=O)c2c1 has an activity change, negative = inhibition of -44.5%.
Compound CCN1CCN(C(=O)Cn2ncc3c4ccccc4n(Cc4c(C)cc(C)cc4C)c3c2=O)CC1 has an activity change, negative = inhibition of -17.5%.
With CCN1CCOC(=O)C1CC(=O)Nc1cccc(OC)c1 (configuration not stated) the activity change, negative = inhibition was -21.3%.
Work on COc1ccc(CNC(=O)c2nc(S(=O)(=O)Cc3ccccc3)ncc2Cl)cc1 yielded an activity change, negative = inhibition of -99.8%.
For CCOc1ccc(NC(=O)c2sc3nc4c(cc3c2N)CCCCCC4)cc1, the Potency was 9270 nM (active).
With Cc1cc(C)c(NC(=O)c2sc3nc(C)cc(C)c3c2NC(=O)c2ccccc2)c(C)c1 the activity change, negative = inhibition was -8.54%.
CC[C@H](CO)Nc1nc(NCc2ccccc2)c2ncn(C(C)C)c2n1 showed an activity change, negative = inhibition of -22.4%.
CCc1cnc2c(c1SCC(=O)NCc1ccc(F)cc1)c(=O)n(C)c(=O)n2C gave an activity change, negative = inhibition of 5.42%.
Work on CCOc1ccc(Nc2nc(-c3cccc(Cl)c3)c3c(n2)-c2ccccc2OC3)cc1 yielded an activity change, negative = inhibition of 6.48%.
With CCS(=O)(=O)c1ncc(Cl)c(C(=O)NCc2ccc(OC)cc2)n1 the Potency was 6560 nM (active).
Cc1cccc(NC(=O)c2c(N)sc3c2CCC(C)C3)c1 (configuration not stated) gave an activity change, negative = inhibition of 15.3%.
Work on CC(C)CS(=O)(=O)c1oc(-c2ccc(F)cc2)nc1S(=O)(=O)c1ccccc1 yielded an activity change, negative = inhibition of -152%.
Cc1cccc(OCc2ccc(-c3nc(C#N)c(NCCN(C)C)o3)o2)c1 gave an activity change, negative = inhibition of 0.2%.
CCN1CCN(c2ccc(NS(=O)(=O)c3c(C)nc4sccn4c3=O)cc2Cl)CC1 gave an activity change, negative = inhibition of -78.4%.
In the case of Cc1cccc(NC(=O)Cn2cc(C(=O)C3CCCCC3)c3ccccc32)c1C, the Potency is reported as 1040 nM (active).
Work on O=C(c1ccco1)n1nc(-c2ccc(Cl)cc2)nc1NCc1ccccc1 yielded an activity change, negative = inhibition of -47.3%.
COCc1oc2ccc(NS(=O)(=O)c3ccc(C)cc3)cc2c1C(=O)OC gave an activity change, negative = inhibition of -61.3%.
In the case of COC(=O)c1c(C)oc2ccc(N(C(=O)c3ccncc3)S(=O)(=O)c3ccc(OC)cc3)cc12, the Potency is reported as 1850 nM (active).
For CCOC(=O)N1CCN(Cc2nc3cc(NC(=O)c4ccc([N+](=O)[O-])cc4)ccc3n2C(C)C)CC1, the activity change, negative = inhibition was -17.8%.
Work on COc1ccc(-c2nc(C)c(CCNC(=O)c3ccccc3Br)s2)cc1OC yielded an activity change, negative = inhibition of -7.02%.

Reference: PubChem BioAssay AID651784 (National Center for Advancing Translational Sciences (NCATS), 2012)
Potency is read from the fitted curve at half-maximal effect.
